Assay results as given in ChEMBL document CHEMBL1157539, “Thousands of chemical starting points for antimalarial lead identification” (Nature, 2010).
“And” between values parts separate entries of the source, which are not always exact repeats. Equal entries are not always repeated.

Key:
Type in all cases: functional
Plasmodium falciparum [1] = assay: GSK_TCMDC: Inhibition of Plasmodium falciparum 3D7 in whole red blood cells, using parasite LDH activity as an index of growth. Test compounds present at 2uM
Plasmodium falciparum [2] = assay: GSK_TCMDC: Inhibition of Plasmodium falciparum Dd2 in whole red blood cells, using parasite LDH activity as an index of growth. Test compounds present at 2uM
HepG2 = assay: GSK_TCMDC: Percent inhibition of human HepG2 cell line. Test compounds present at 10uM.

SMILES | Inhibition (Plasmodium falciparum [1]) [%] | Inhibition (Plasmodium falciparum [2]) | Inhibition (HepG2) [%]
O=C(NCCCCN1CC=C(c2ccc3c(c2OCc2ccccc2)CCCC3)CC1)c1ccc(-c2ccc(C(F)(F)F)cc2)cc1 | 97 | 82% | 19
CN1CCN(Cc2ccc(-c3ccc4c(Nc5ccc(Oc6ccccn6)cc5)ccnc4c3)o2)CC1 | 100 | 99% | 13
Cc1cccc2nc(-c3ccc(-c4ccc(CN5CCCC(O)C5)cc4)s3)[nH]c12.O=C(O)C(F)(F)F (stereo not given) | 100 | 29% | 38
Cc1[nH]c(C)c(-c2ccc(Oc3ccc(OC(F)(F)F)cc3)cc2)c(=O)c1Br | 96 | 97% and 95% | 0
CCOc1cc(C(=O)N[C@@H](Cc2ccccc2)[C@H](O)CNCc2cccc(OC)c2)cc(N2CCCCS2(=O)=O)c1.Cl | 97 | 94% | 3
Cc1nc(-c2ccc(-c3ccc(C(=O)Nc4ccc(-n5ccnc5)c(N5CCN(C)CC5)c4)cc3)c(C)c2)no1 | 100 | 100% | 34
Cc1cccc2nc(-c3cccc(-c4ccc(NC(=O)c5cnn6cccnc56)cc4)c3)[nH]c12 | 100 | 73% | 99
COc1ccc2nc3cc(Cl)ccc3c(Nc3ccc(O)c(CN4CC5CCC(CC5)C4)c3)c2c1.Cl | 100 | 100% | 17
Oc1ccccc1CN1CCCC(COC(c2ccc(F)cc2)c2ccc(F)cc2)C1 (stereo not given) | 97 | 98% | 19
COc1ccc(Cl)cc1N1CCN(CCCNC(=O)c2ccc(-c3nc4cc(Cl)c(Cl)cc4[nH]3)c(C)c2)CC1 | 100 | 0% | 4
COc1cc(CNC[C@@H](O)[C@H](Cc2ccccc2)NC(=O)c2cc(C3CCCC3)cc(N3CCCC3=O)c2)cc(OC)c1.Cl | 97 | 76% | 16
N#CCCN1CCN(Cc2ccc(-c3cccc(-c4nc5cc(F)ccc5[nH]4)c3)cc2)CC1.O=C(O)C(F)(F)F | 91 | 17% | 16
CC(C)n1cc2c(ccc3nc(N)nc(N)c32)n1 | 92 | 0% | 65
COc1cc(CCN(C)Cc2ccc(OC)c(OC)c2)ccc1NC(=O)c1cccc2c(O)c3cccc(F)c3nc12 | 100 | 26% | 14
CC(=O)Nc1ccc(CN(Cc2ccc(OC(C)(C)C)cc2)Cc2ccc3c(c2)OCCO3)cc1 | 91 | 75% | 7
CC1CCCC(NC(=O)CCOc2ccccc2)C1 (stereo not given) | 96 | 32% | 0
Cc1nnsc1C(=O)Nc1ccc(-c2cccc(-c3nc4cc(F)ccc4[nH]3)c2)cc1 | 96 | 27% | 44
Oc1ccc2nc(Nc3ccccc3)nc(NCCc3ccccc3)c2c1 | 100 | 100% | 20
CCCc1cnc2nc(N)nc(N)c2c1C | 93 | 3% | 68
Cc1[nH]c2c(C)cccc2c1C1CCN(CCC2CCN(C(=O)/C=C/c3ccc(Cl)c(Cl)c3)CC2)CC1 | 100 | 79% | 67
COc1cc(F)c2ncc(Cl)c([C@@H](O)CN3CCC(NCc4ccc5c(n4)NC(=O)CO5)CC3)c2c1.Cl | 100 | 100% | 12
CN(Cc1cccc(F)c1)C1CCCN(c2cc(NC(=O)c3ccccc3)ccn2)C1.O=C(O)C(F)(F)F (stereo not given) | 93 | 50% | 3
O=C(Nc1cccc(F)c1)N(Cc1ccc(-c2cccc(CN3CCNCC3)c2)cc1)C1CCN(Cc2ccccc2)CC1.O=C(O)C(F)(F)F | 97 | 54% | 13
CN(C)CCNCc1cccc(-c2ccc3c(Nc4ccc(F)cc4Cl)ccnc3c2)c1 | 100 | 98% | 17
COCc1cccc(-c2cc(-c3ccc(S(C)(=O)=O)cc3)cnc2N)c1 | 98 | 88% | 10
c1cc(Nc2nccc(-c3cnn4ncccc34)n2)cc(-c2cnco2)c1 | 96 | 83% | 54
Cc1[nH]c2ccccc2c1C=NNc1nc(=Nc2ccccc2)[nH]c(=Nc2ccccc2)[nH]1 | 87 | 23% | 3
Fc1cc(Cl)ccc1Nc1ccnc2cc(-c3ccc(CN4CCOCC4)o3)ccc12 | 99 | 98% | 33
COc1ccc(-c2nc(NC(=O)Cc3ccc(OC)c(OC)c3)sc2C)cc1 | 93 | 22% | 33
COc1ccc(C(=O)CCC(=O)N(CCSC(C)(C)C)Cc2ccc(-c3ccc(CNCCc4ccc(S(C)(=O)=O)cc4)cn3)cc2)cc1F.O=C(O)C(F)(F)F | 98 | 42% | 9
